# Hits are enriched below; roughly 4.6% of the tested compounds scored in any of these assays.
# hcDAF-12 act – activates DAF-12 receptor from parasite H. contortus; HEK293 hcDAF-12 lit1-tk-luc reporter, luminescence; 0% DMSO, 100% Δ7-dafachronic acid; activation, % at 6.8 µM; 370,000 compounds, 1.4% hits; AID 652067;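 active means activation above the mean of all tested compounds plus 3 SD, cut at about 5.5% in these data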;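 further: 100% = response to 3 µM Δ7-dafachronic acid high control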
# hgDAF12 agonist – activates the H. glycines DAF-12 receptor ligand-binding domain | HEK293 GAL4-hgDAF12 UAS-luciferase reporter, agonist luminescence; normalized to butyrate control | activation, % at 6.8 µM | 370,000 compounds, 1.8% hits;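 active means activation above a cutoff set at the mean of all screened compounds plus 3 SD, cut at about 10% in these data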;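 further: 0% = DMSO wells and 100% = sodium butyrate wells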
# DAX1 inh-1 – blocks DAX1 repression of SF-1 activated StAR promoter; HEK293T StAR-luciferase reporter, SF-1/DAX-1 repression relief; inhibition, % at 6.8 µM; 370,000 compounds, 1.1% hits; AID 652010;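 active means inhibition above the mean over all tested compounds plus 3 SD, cut at about 3.6% in these data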;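 further: 0% = DAX-1 cells with DMSO and 100% = cells lacking DAX-1 with DMSO; higher inhibition means more luminescence from relief of DAX-1 repression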
# ssDAF-12 act – S. stercoralis DAF-12 activation, primary screen; 370,000 compounds, 1% hits; activation, % at 6.8 µM; HEK293 ssDAF-12/GRIP1 lit1-tk-luc reporter, luminescence; % of 3 µM dafachronic acid response;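 active means activation above the mean over all tested compounds plus 3 SD, cut at about 0.9% in these data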;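 further: 0% = DMSO-only wells and 100% = 3 µM delta7-dafachronic acid wells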
# DAX1 inh-2 – inhibits human nuclear receptor DAX1; P51843; HEK293 Gal4-DAX1 luciferase reporter, luminescence; inhibition, % at 6.75 µM; 340,000 compounds, 0.99% hits; AID 504766;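 active means inhibition above the mean over all tested compounds plus 3 SD, cut at about 4.2% in these data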;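 further: 0% = DAX1-transfected cells with DMSO and 100% = empty-vector control cells with DMSO; inhibition shows as a rise in luminescence from relieved DAX1 repression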
# Target sequence (P51843 207-470 limits assumed): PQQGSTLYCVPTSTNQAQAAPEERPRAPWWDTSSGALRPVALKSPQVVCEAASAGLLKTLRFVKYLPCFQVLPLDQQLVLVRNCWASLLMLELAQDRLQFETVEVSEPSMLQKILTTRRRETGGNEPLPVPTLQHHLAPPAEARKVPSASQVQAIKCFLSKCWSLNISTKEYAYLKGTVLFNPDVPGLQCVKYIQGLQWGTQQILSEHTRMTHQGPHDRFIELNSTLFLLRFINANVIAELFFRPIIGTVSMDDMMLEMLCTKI
# Wee1 stabilizer – inhibitors of human Wee1 degradation; HeLa Luc-Wee1K328M stability, luciferase luminescence; 100% = proteasome inhibitor MG132 effect; reporter increase, % at 5 µM; 220,000 compounds, 1.2% hits;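 active means activation above the mean of all tested compounds plus 3 SD, set per screening run, cut at about 8.8% in these data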;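 further: cells exposed to compound for 20 h before luminescence read; 0% = DMSO alone and 100% = MG132 at 30 µM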
# LXRb hcDAF ctr – LXR-beta agonism as hcDAF-12 counter-screen; shares compounds with hcDAF-12 act; 3,400 tested, under 10 active; activation, % at 6.8 µM; AID 743027; HEK293 Gal4-LXR tk-luc reporter, luminescence, 24 h; normalized: DMSO 0%, positive control 100%;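 active means mean percent activation of the reporter above a cutoff set as the average over tested compounds plus their standard deviation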
# hcDAF12 ag – confirmation of H. contortus DAF-12 agonists; HEK293 hcDAF-12 lit1-tk-luc reporter, luminescence; % of Δ7-dafachronic acid response; shares compounds with hcDAF-12 act; activation, % at 6.8 µM; 3,400 compounds, 61% hits;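 active means mean activation across triplicate tests above the threshold derived from the earlier primary screen, cut at about 5.5% in these data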;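 further: 0% = DMSO only wells and 100% = 3 µM Δ7-dafachronic acid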
# hgDAF12 conf – confirmation of H. glycines DAF-12 agonists | shares compounds with hgDAF12 agonist | HEK293 GAL4-hgDAF12 luciferase reporter, agonist mode; percent of butyrate response | activation, % at 6.8 µM | 3,300 compounds, 80% hits | AID 743050;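 active means mean activation over triplicate wells above the hit cutoff derived from the earlier primary screen, cut at about 11% in these data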;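 further: 0% = DMSO low control and 100% = 2 mM sodium butyrate high control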
# LXR ag 2 – activates human LXR-beta, counter-screen for DAF-12 agonists | HEK293 Gal4-LXR luciferase reporter, 24 h | shares compounds with hgDAF12 agonist | 3,300 tested, under 10 active | activation, % at 6.8 µM;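 active means mean activation of the triplicate above a set limit carried over from the primary screen, none filed active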
# Starred values were filed as active, the others as inactive; x = no result shown.
SMILES,hcDAF-12 act,hgDAF12 agonist,DAX1 inh-1,ssDAF-12 act,DAX1 inh-2,Wee1 stabilizer,LXRb hcDAF ctr,hcDAF12 ag,hgDAF12 conf,LXR ag 2
COc1cc(/C=N/O)ccc1OCc1ccc(Cl)cc1,7.9*,19*,4.0*,1,x,0,1,5.7*,15*,1
Cc1sc(N)nc1-c1ccc2c(c1)OCCO2,1,2,1,-1,-1,x,x,x,x,x
Nc1c(C(=O)N2CCCC2)sc2nc3c(cc12)CCCCCC3,3,7,3,-1,2,-2,x,x,x,x
Nc1nc(SCc2ccccc2)c2ncn(C3CCCO3)c2n1 (centres undefined),2,3,1,-1,3,x,x,x,x,x
COc1ccc(NC(=S)Nc2ccccn2)cc1,11*,15*,2,1.7*,4,4,1,3,13*,1
N=c1n(N)c2ccccc2n1CC(=O)c1ccc(Br)cc1,8.1*,15*,3,1,3,x,1,5,14*,0
COc1ccccc1C(=O)NC1CCCCN(Cc2cccc(Cl)c2)C1=O (centres undefined),2,6,-1,-2,x,x,x,x,x,x
NC(=O)NC(=O)CC1S/C(=N/N=C2\CSC(=O)N2)NC1=O (centres undefined),-2,1,1,-1,0,-4,x,x,x,x
O=C(Nc1ncc(Cc2ccccc2)s1)c1cccs1,8.4*,15*,3,1,1,9.0*,2,8.0*,20*,1
CN1N=C(C(=O)N2CCc3c([nH]c4ccccc34)C2c2c(F)cccc2Cl)CCC1=O (centres undefined),6.7*,15*,2,1,5.3*,-2,0,6.7*,7,0
CCOC(=O)CC[C@H]1CC[C@]2(CCCN(Cc3ccccc3)C2)O1,0,1,0,0,x,x,x,x,x,x
Brc1cc2c(cc1-c1nc3ccccc3s1)OCO2,3,4,0,0,0,x,x,x,x,x
CCCCN(C)C(=O)c1sc(=O)n(CC(=O)c2ccccc2OC)c1C,0,6,0,-2,x,x,x,x,x,x
Cc1ccc(-c2[nH]ncc2/C=N/n2c(COc3ccccc3)nc3ccccc3c2=O)cc1,0,1,0,-1,-3,2,x,x,x,x
COc1ccc(C(=O)CC(=O)c2ccc(OC)cc2)cc1,-1,1,0,-1,2,x,x,x,x,x
CC(=O)N1CCN(c2ccc(NC(=S)NC(=O)c3ccccc3)cc2)CC1,4,-3,0,0,0,-1,x,x,x,x
O=C(Nc1ccncc1)c1ccccc1F,-3,1,-1,-2,0,2,x,x,x,x
Cc1cc(O)c(NC(=O)c2cccc([N+](=O)[O-])c2)cc1C,7.0*,17*,1,2.5*,4,2,0,9.2*,11*,0
Cc1cc(C)c(C#N)c(SCc2nc3ccccc3[nH]2)n1,18*,15*,3,3.6*,4.8*,1,1,11*,12*,0
Cc1ccc(NC(=O)c2ccoc2C)cc1C,6.9*,14*,3,0,0,6,1,5,12*,0
Cc1cc(NC(=O)c2ccccc2)sc1C,9.9*,19*,4,0,0,6,1,5,17*,1
Brc1ccc(Nc2nc(-c3cccnc3)cs2)cc1,8.0*,23*,2,1,3,6,1,11*,13*,0
Cc1ccccc1-c1nnc(SCc2ccccc2)o1,3,3,0,0,4,6,x,x,x,x
O=C(NCCc1ccccc1)c1ccccc1F,6.7*,15*,3.8*,0,0,0,1,4,14*,1
O=C1c2ccccc2S(=O)(=O)N1CC1CC(c2ccccc2)=NO1 (centres undefined),2,8,2,-1,2,0,x,x,x,x
SMILES,hcDAF-12 act,hgDAF12 agonist,DAX1 inh-1,ssDAF-12 act,DAX1 inh-2,Wee1 stabilizer,LXRb hcDAF ctr,hcDAF12 ag,hgDAF12 conf,LXR ag 2
O=C(c1cc(Cl)cc(Cl)c1)N1CC[C@H]2[C@H](CCCN2Cc2cc(F)cc(F)c2)C1,0,-2,1,-2,x,x,x,x,x,x
COc1ccc(C(=O)O/N=C(\N)c2ccccc2)cc1,8.7*,14*,3,1.9*,1,x,2,6.7*,18*,1
O=C(OCC#CCSc1nnc(-c2cccc3ccccc23)o1)c1ccc(Cl)c(C(F)(F)F)c1,0,-1,x,-2,x,x,x,x,x,x
Nc1ccc2nn(-c3ccc(F)cc3)nc2c1,14*,16*,2,2.3*,4.3*,x,1,2,16*,1
Cc1ccc(NC(=O)CSc2ccccc2NC(=O)c2ccccc2Cl)cc1Cl,0,6,0,0,0,3,x,x,x,x
COc1ccccc1N1CCN(c2ccc(-c3ccccc3)nn2)CC1,7.1*,18*,3,1.3*,-3,4,1,4,8,1
Cc1occc1C(=O)Nc1cccc2ccccc12,6.7*,17*,3.8*,1.1*,4,3,1,5.9*,21*,1
COc1ccc(S(=O)(=O)N(C)C[C@H]2Oc3ncc(-c4ccncc4)cc3C(=O)N([C@@H](C)CO)C[C@@H]2C)cc1,-1,0,0,-1,1,x,x,x,x,x
CCOc1ccccc1NC(=O)CSc1nc2ccccc2nc1N1CCOCC1,3,-2,0,0,1,x,x,x,x,x
O=C(NCC(F)(F)F)c1csc([C@@H]2O[C@H](CO)[C@H](O)[C@H](O)[C@H]2O)n1,0,3,0,-1,x,x,x,x,x,x
N#Cc1cc2ccccc2nc1SCc1ccccn1,20*,17*,4.3*,4.7*,2,-4,1,9.2*,16*,1
Cc1cc2nn(-c3ccc(F)cc3)nc2cc1N,14*,18*,4.0*,1.4*,3,x,2,16*,24*,1
O=C(CSc1cn(Cc2ccccc2)c2ccccc12)Nc1nccs1,9.7*,24*,8.9*,1.1*,2,5,1,8.9*,18*,1
COC(=O)c1nn(-c2ccc(-c3ccccc3)cc2)cc1O,8.3*,14*,4,1,-3,-1,2,8.2*,18*,1

# Screening results as filed in PubChem.
